Luc counter = blocks Kinase-Glo luciferase, a counter-screen artifact; Potency, µM (series often up to 38.3 µM), usual class: inhibitors; Q27757; Kinase-Glo luciferase, ATP luminescence, 8 min; actives 0.28% (n = 200,000); AID 1379; also: nearly all actives have a fitted effect of over 60% in size
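Kinase-Glo luciferase light output from ATP and luciferin was measured with 10 uM ATP, within the enzyme's linear range. Buffer: 50 mM imidazole pH 7.2, 50 mM KCl, 7 mM MgCl2, 0.01% Tween 20, 0.05% BSA; luminescence read after 8 min at ambient temperature.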
FLuc counter = inhibits or activates purified firefly luciferase, miR-21 counter-screen | purified FLuc, Km substrates, luminescence inhibition | actives 6.9% (n = 360,000) | P08659 | Potency, µM (highest dose often 57.5 µM), actives largely listed as inhibitors; also: nearly all actives have a fitted effect of over 55% in size
Target sequence (P08659 whole entry, looked up): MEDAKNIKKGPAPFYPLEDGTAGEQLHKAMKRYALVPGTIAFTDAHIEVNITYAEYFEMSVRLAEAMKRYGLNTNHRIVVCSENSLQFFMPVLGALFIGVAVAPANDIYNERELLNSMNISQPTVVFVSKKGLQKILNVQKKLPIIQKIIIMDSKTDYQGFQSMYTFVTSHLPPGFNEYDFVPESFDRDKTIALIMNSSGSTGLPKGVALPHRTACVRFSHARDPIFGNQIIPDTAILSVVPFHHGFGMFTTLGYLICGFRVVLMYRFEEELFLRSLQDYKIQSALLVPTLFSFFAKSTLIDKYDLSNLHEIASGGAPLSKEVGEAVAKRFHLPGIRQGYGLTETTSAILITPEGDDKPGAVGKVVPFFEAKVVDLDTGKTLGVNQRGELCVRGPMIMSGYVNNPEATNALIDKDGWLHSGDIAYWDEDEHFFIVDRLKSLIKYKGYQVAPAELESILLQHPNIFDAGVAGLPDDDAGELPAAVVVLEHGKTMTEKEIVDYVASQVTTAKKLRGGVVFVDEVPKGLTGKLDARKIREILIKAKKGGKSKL
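Purified P. pyralis luciferase, 10 nM final, with Km-level 10 uM D-luciferin and 10 uM ATP in 50 mM Tris acetate pH 7.5, 10 mM Mg acetate, 0.01% Tween-20, 0.05% BSA; 6-point qHTS titration about 60 µM downward; luminescence read.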
SMN2 splice up = increases expression of the SMN2 splice variant; HEK293 SMN2-luciferase splicing reporter, luminescence, 30-36 h; Potency, µM (highest dose often 46.1 µM), most hits filed as activators; actives 2.8% (n = 210,000); AID 1458; also: nearly all actives have a fitted effect of over 55% in size
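qHTS luciferase splicing reporter: luminescence rises when SMN2 exon 7 is included in transfected HEK293 cells. Compound exposure lasted 30-36 h at 37C, with 4.5 mM final sodium butyrate as control, followed by a ONE-Glo read.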
Rab9 promoter act = activates the Rab9 promoter; Potency, µM (titrated, usually from 9.22 µM), hits mostly activators; actives 2.8% (n = 320,000); Huh7 Rab9 promoter-luciferase reporter, luminescence, 24 h; also: nearly all actives have a fitted effect of over 60% in size
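Luciferase signal after 10 min detection reagent at ambient indicates Rab9 promoter upregulation; stably transfected Huh7 cells were treated 24 h with compound in DMSO at 37 °C, 5% CO2.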
NPC1 prom act = activators of NPC1 promoter. Huh7 NPC1 promoter luciferase reporter, 24 h. Potency, µM (highest dose often 9.22 µM), usual class: activators. actives 2.4% (n = 320,000). AID 485313; also: nearly all actives have a fitted effect of over 60% in size
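Huh7 cells stably carrying NPC1 promoter–luciferase, plated in Opti-MEM with 10% FBS for 2 h, were exposed to compound in DMSO for 24 h at 37 °C; luciferase reagent was added for 10 min and luminescence read.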
ELG1 genotox = inducers of genotoxicity in HEK293T ELG1-luciferase cells | Potency, µM (top dose mostly 46 µM), usual class: activators | actives 1.3% (n = 330,000) | HEK293T ELG1-luciferase reporter, luminescence, 16 h | AID 504466; also: nearly all actives have a fitted effect of over 60% in size
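HEK293T cells expressing luciferase-tagged ELG1 were exposed to compound or DMSO vehicle for 16 hr at 37 °C and 5% CO2. Luciferase activity was then measured with ONE-Glo after 30 min at room temperature.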
Each line names hits and unclear results; the compound was inactive in the other large screens. Most compounds without a hit are left out; they make up all but 7.5% or so of the library. Calls follow the shape of the dose curve; as a rule, active = well fitted curve in the direction sought with a large enough effect; inconclusive = small, poorly fitted or top-dose-only effect, or another doubt; inactive = no such curve, though single readings can be large; an effect the other way counts as inactive or inconclusive.

Cc1cccc(C)c1NC(=O)c1oc2c(c1C)-c1nn(Cc3ccccc3)cc1CC2	none (no result: Luc counter, SMN2 splice up, Rab9 promoter act, NPC1 prom act, ELG1 genotox)
C=CCn1c(SCC(=O)NNC(=S)Nc2ccccc2)nnc1-c1ccccc1	none (no result: Luc counter, SMN2 splice up)
COCCN(C(=O)CCc1ccc(OC)cc1)c1nnc(-c2ccncc2)s1	none (no result: SMN2 splice up)
CCOc1ccc(-c2noc(CCC(=O)O)n2)cc1	FLuc counter 12µM
O=C(Cn1ncc(Cl)c(Cl)c1=O)N1CCN(S(=O)(=O)c2ccc3ccccc3c2)CC1	none (no result: Luc counter, SMN2 splice up)
O=C(N/N=C/c1ccc(N2CCOCC2)cc1)c1cccs1	Luc counter inconclusive, FLuc counter 8.5µM, SMN2 splice up 11µM, Rab9 promoter act inconclusive, NPC1 prom act 2.8µM, ELG1 genotox inconclusive
COc1ccc(-n2cnnc2SCC(=O)NCc2cccs2)cc1	none
CCOC(=O)c1c(C)[nH]c(N=Nc2ccccc2C)c1C	FLuc counter 15.1µM, Rab9 promoter act inconclusive, ELG1 genotox 23.1µM
CCn1c(=O)c2c(nc3n2CCN3c2ccc(OC)cc2)n(C)c1=O	none (no result: Luc counter, SMN2 splice up, Rab9 promoter act, NPC1 prom act, ELG1 genotox)
O=C(NCC(c1ccc2c(c1)OCO2)N1CCOCC1)c1ccc(F)cc1 (stereo not drawn)	none (no result: Luc counter, SMN2 splice up, Rab9 promoter act, NPC1 prom act, ELG1 genotox)
Cc1nn2c(-c3ccco3)ccnc2c1-c1ccc(Br)cc1	FLuc counter 9.5µM (no result: Luc counter, Rab9 promoter act, NPC1 prom act, ELG1 genotox)
Cc1ccc(C)c(N2CCN(S(=O)(=O)c3ccc4oc(=O)c5ncn(C)c5c4c3)CC2)c1	none (no result: Luc counter, Rab9 promoter act, NPC1 prom act, ELG1 genotox)
CCN(CC)C(=O)CSc1ncnc2c1nnn2-c1ccc(F)cc1	FLuc counter 13µM
O=C(CN1CCCc2ccccc21)N/N=C/c1ccc(O)cc1O	FLuc counter 15µM, ELG1 genotox 21µM
O=C(N/N=C/c1ccc(-c2cccc(C(F)(F)F)c2)o1)c1ccccc1Br	FLuc counter 21µM
COc1ccc(-n2c(=O)c3c(c4cc(OC)ccc4n3C)n(Cc3cccc(OC)c3)c2=O)cc1	none (no result: Luc counter, SMN2 splice up, Rab9 promoter act, NPC1 prom act, ELG1 genotox)
CCCCCCCCCCCCCCCCCC(=O)NCCc1ccc(O)c(O)c1	none (no result: FLuc counter, Rab9 promoter act, NPC1 prom act, ELG1 genotox)
c1ccc2cc(-c3cc(-c4cc(-c5ccc6ccccc6c5)on4)no3)ccc2c1	SMN2 splice up inconclusive (no result: FLuc counter, Rab9 promoter act, NPC1 prom act, ELG1 genotox)
CCc1ccc(NC(=O)c2noc3c2CCC3)cc1	FLuc counter 0.67µM, SMN2 splice up 13µM, Rab9 promoter act 0.56µM, NPC1 prom act 1µM, ELG1 genotox 0.82µM
O=C(N/N=C/c1ccc(-c2cccc(C(F)(F)F)c2)o1)c1ccccc1O	none
CC(=O)c1ccc(S(=O)(=O)N(C)CCCC(=O)NCc2ccc3c(c2)OCO3)cc1	none (no result: Luc counter, SMN2 splice up)
Cc1ccc(Nc2nc(N)nc(CSc3nccn3C)n2)cc1	FLuc counter 9.53µM, SMN2 splice up 12.6µM, Rab9 promoter act 1.58µM, NPC1 prom act 2.51µM, ELG1 genotox 2.91µM
C[C@H]1CC2[C@@H]3CCC4=CC(=O)C=C[C@]4(C)[C@@]3(Cl)[C@@H](O)C[C@]2(C)[C@@]1(O)C(=O)CO (stereo partly drawn)	none (no result: FLuc counter, Rab9 promoter act, NPC1 prom act, ELG1 genotox)
COc1ccc(CCNc2nc(-c3ccccn3)cs2)cc1OC	none (no result: Luc counter, SMN2 splice up)
O=C1NC(=O)/C(=C\c2ccc(Oc3cnccn3)cc2)S1	FLuc counter 13µM, SMN2 splice up inconclusive, Rab9 promoter act 2.8µM, NPC1 prom act inconclusive, ELG1 genotox inconclusive
COc1ccc(NC(=O)CSc2nc3cc(OC)c(OC)cc3c3nc(-c4ccccc4)nn23)cc1Cl	none (no result: Luc counter, Rab9 promoter act, NPC1 prom act, ELG1 genotox)
COc1ccc(C(=O)Cc2ccc(F)cc2)c(OC)c1	FLuc counter 17µM, SMN2 splice up inconclusive, Rab9 promoter act inconclusive, NPC1 prom act inconclusive, ELG1 genotox inconclusive
COc1cccc2cc(C(=O)NCc3ccccn3)c(=O)oc12	FLuc counter 10.7µM, Rab9 promoter act inconclusive, NPC1 prom act inconclusive, ELG1 genotox inconclusive
CCC(C)(C)c1ccc(OC(=O)c2cccnc2Cl)cc1	FLuc counter 4.8µM, ELG1 genotox inconclusive (no result: Luc counter, SMN2 splice up)
O=C(NC(=S)N1CCN(C/C=C/c2ccccc2)CC1)c1ccc(Cl)nc1	none (no result: Luc counter, SMN2 splice up)
CC(C)CSC1=NSC2=NC(=O)/C(=C\c3coc4ccccc4c3=O)C(=N)N12	FLuc counter 17µM
CCc1ccc(NC(=O)C2C3C=CC(C4CC34)C2C(=O)O)cc1 (stereo not drawn)	FLuc counter 2.1µM, SMN2 splice up inconclusive
CC(=O)Cc1nsc(NC(=O)c2ccc(-c3cc(Cl)ccc3Cl)o2)n1	FLuc counter 13µM
CCc1ccccc1NC(=O)c1sc2nc(C)cc(COC)c2c1N	none (no result: Luc counter, SMN2 splice up, Rab9 promoter act, NPC1 prom act, ELG1 genotox)
O=C(O)c1ccc(NC(=S)NC(=O)c2ccc(-c3ccc(Br)cc3)o2)cc1	none (no result: Luc counter, SMN2 splice up)
COc1cccc2c1CCc1c-2nc2ccccc2c1C(=O)O	FLuc counter 0.95µM, Rab9 promoter act inconclusive, NPC1 prom act inconclusive, ELG1 genotox inconclusive (no result: Luc counter, SMN2 splice up)
Cc1cc(=O)oc2cc(OCC(=O)c3ccccc3)ccc12	none (no result: Luc counter, SMN2 splice up)
O=C(NCCO)Nc1ccc2nc(-c3ccco3)c(-c3ccco3)nc2c1	FLuc counter 24µM
CC(C)c1nnc(NC(=O)c2ccc3c(c2)OCO3)s1	FLuc counter 1.3µM, SMN2 splice up 1µM, Rab9 promoter act 0.28µM, NPC1 prom act 0.45µM, ELG1 genotox inconclusive
Cc1nn(-c2ccc(F)cc2)c(Cl)c1/C=N/NC(=O)c1cccs1	FLuc counter inconclusive, SMN2 splice up inconclusive, Rab9 promoter act 2µM, NPC1 prom act inconclusive
CCCOc1ccc(C(=O)Nc2ccc(N(C)C)cc2)cc1	FLuc counter 0.757µM, Rab9 promoter act inconclusive, ELG1 genotox 5.62µM
c1cncc(CSc2ccc(-c3cccs3)nn2)c1	FLuc counter 16.9µM, Rab9 promoter act 3.55µM, NPC1 prom act inconclusive
CCCc1cc(C(=O)Nc2cc(Br)ccc2O)no1	FLuc counter inconclusive, SMN2 splice up inconclusive, ELG1 genotox 13µM
CN(C(=O)CSc1nc2ccccc2n1CC(=O)N(C)C1CCCCC1)c1ccccc1	none (no result: Luc counter, SMN2 splice up, Rab9 promoter act, NPC1 prom act, ELG1 genotox)
Cc1ccc(OC(=O)c2cccc([N+](=O)[O-])c2)c(-n2nc3ccccc3n2)c1	FLuc counter inconclusive, SMN2 splice up 13µM, Rab9 promoter act 2.8µM, NPC1 prom act 3.5µM, ELG1 genotox inconclusive

From PubChem
